Reference: PubChem BioAssay (NCATS)
Values without a mark were called inactive. Results filed as inconclusive are left out. The source made the active and inactive calls. Unless noted, calls come from the whole dose curve; as a rule, active = well fitted curve in either direction with a large enough effect (not every such curve was filed as active); inconclusive = small, poorly fitted or top-dose-only effect, or another doubt; inactive = flat fitted curve, though single readings scatter.

Tests used:
[1] = target: Lysosomal acid glucosylceramidase (Homo sapiens) (UniProt P04062); assay: Glucocerebrosidase-p2 (AID 348; in the data active = potency below about 10 µM; note: potency is the fitted concentration of half-maximal effect); conditions: purified GBA, blue fluorogenic substrate, 40 min
Chain of Lysosomal acid glucosylceramidase (Homo sapiens) (P04062 whole entry, looked up): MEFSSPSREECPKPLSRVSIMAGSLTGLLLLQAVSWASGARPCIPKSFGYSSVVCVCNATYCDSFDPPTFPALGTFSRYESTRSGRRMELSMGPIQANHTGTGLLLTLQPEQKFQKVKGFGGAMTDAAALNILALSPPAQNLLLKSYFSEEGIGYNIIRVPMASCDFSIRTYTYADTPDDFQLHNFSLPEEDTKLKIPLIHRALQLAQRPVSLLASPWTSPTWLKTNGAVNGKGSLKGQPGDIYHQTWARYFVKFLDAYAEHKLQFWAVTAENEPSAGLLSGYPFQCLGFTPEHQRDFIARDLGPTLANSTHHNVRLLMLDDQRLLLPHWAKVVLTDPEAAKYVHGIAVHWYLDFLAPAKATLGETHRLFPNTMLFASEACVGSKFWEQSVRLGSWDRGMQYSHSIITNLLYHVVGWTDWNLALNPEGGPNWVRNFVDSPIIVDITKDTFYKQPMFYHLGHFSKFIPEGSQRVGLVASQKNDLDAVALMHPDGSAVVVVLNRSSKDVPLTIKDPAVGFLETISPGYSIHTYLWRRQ
Procedure, shortened: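 Normal human glucocerebrosidase (0.2 nM) with blue fluorogenic substrate (80 uM final) in citrate/phosphate pH 5.9 with 10mM sodium taurocholate, 0.01% tween-20; 40 min RT, NaOH/glycine stop; fluorescence Ex 365/Em 440; AC50 from a titration from 0.6 nM upwards.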

[2] = AP1 Signaling Pathway (AID 357); conditions: ME-180 AP-1-bla reporter, EGF-induced, beta-lactamase ratio, 5 h; at 7.69 µM (top of the series) unless noted;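 note: ME-180 reporter cells stimulated with EGF at its EC50 level; % is set by controls: 0 for no effect and ±100 for the full control effect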
Procedure, shortened: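 Read-out was the 460nm/530nm emission ratio (excitation 405nm) after CCF4 loading for 2.5 hours at room temperature. Cells carried an AP-1-driven beta-lactamase reporter, were stimulated with EC50 EGF plus compound for 5 hours, and AC50 values came from titrations.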

[3] = target: Cytochrome P450 1A2 (Homo sapiens) (UniProt P05177); assay: p450-cyp1a2 (AID 410; calls by dose curve; note: potency is the fitted concentration of half-maximal effect;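 for activity change, negative = inhibition: -100% = full effect of reference inhibitor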); conditions: recombinant CYP1A2, luciferin-ME demethylation, luminescence; series mostly up to 11.4 µM
Chain of Cytochrome P450 1A2 (Homo sapiens) (P05177 whole entry, looked up): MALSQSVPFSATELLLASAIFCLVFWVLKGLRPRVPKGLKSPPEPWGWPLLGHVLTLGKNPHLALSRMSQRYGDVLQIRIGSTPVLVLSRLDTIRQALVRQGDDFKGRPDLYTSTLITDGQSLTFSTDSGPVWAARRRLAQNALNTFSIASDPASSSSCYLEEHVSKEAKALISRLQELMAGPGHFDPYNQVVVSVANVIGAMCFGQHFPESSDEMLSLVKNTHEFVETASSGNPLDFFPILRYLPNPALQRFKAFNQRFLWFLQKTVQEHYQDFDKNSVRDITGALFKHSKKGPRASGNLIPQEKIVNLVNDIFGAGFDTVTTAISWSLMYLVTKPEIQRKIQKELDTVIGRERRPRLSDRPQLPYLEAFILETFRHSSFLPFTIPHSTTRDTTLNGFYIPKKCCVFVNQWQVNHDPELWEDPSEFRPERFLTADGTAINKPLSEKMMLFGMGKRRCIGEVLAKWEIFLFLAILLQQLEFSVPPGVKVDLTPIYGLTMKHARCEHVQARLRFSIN
Procedure, shortened: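 Read-out is luminescence from luciferin produced by CYP1A2 demethylation of Luciferin-ME (100uM, at Km). Detection reagent stopped the 60 min NADPH-dependent reaction; signals were normalized to 57 uM furafylline.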

[4] = NFAT Signaling Pathway (AID 444); conditions: Jurkat NFAT-bla M1, carbachol, beta-lactamase ratio, 5 h; at 7.69 µM (top of the series) unless noted;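 note: carbachol stimulus at about its EC50 of 1 µM final; % is set by controls: 0 for no effect and ±100 for the full control effect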
Procedure, shortened: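 Read-out: CCF4 FRET ratio (460 nm/530 nm) after 1 h RT dye loading, used for %activity and AC50 from titration series. Cells: Jurkat NFAT-β-lactamase/M1 line, treated with compound plus 1 uM carbachol for 5 h, 37 °C.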

[5] = Stat Signaling Pathway (AID 446); conditions: ME-180 (cervical carcinoma) SIE beta-lactamase reporter, IL-6 stimulated, 5 h; at 7.69 µM (top of the series) unless noted;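 note: ME-180 cervical cancer cells given 40 pM IL-6 alongside compound; SIE-controlled beta-lactamase reporter measured as 460/530 nm FRET emission ratio; % is set by controls: 0 for no effect and ±100 for the full control effect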
Procedure, shortened: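 Normalization used AC90 stimulation (300 pM IL-6) and AC90 inhibition (125 nM pan-JAK inhibitor at 40 pM IL-6). The underlying signal is SIE-driven beta-lactamase in ME-180 cells after 5 h IL-6 exposure with compound.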

[6] = target: Glucocorticoid receptor (Homo sapiens) (UniProt P04150); assay: GR-GFP Redistribution (AID 450;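 active = compounds whose dose series gives a full or clear partial fitted curve of increased nuclear translocation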; note: potency is the fitted concentration of half-maximal effect); conditions: U2OS GR-GFP nuclear translocation, laser cytometry, 2 h
Chain of Glucocorticoid receptor (Homo sapiens) (P04150 whole entry, looked up, the tested form may be a part): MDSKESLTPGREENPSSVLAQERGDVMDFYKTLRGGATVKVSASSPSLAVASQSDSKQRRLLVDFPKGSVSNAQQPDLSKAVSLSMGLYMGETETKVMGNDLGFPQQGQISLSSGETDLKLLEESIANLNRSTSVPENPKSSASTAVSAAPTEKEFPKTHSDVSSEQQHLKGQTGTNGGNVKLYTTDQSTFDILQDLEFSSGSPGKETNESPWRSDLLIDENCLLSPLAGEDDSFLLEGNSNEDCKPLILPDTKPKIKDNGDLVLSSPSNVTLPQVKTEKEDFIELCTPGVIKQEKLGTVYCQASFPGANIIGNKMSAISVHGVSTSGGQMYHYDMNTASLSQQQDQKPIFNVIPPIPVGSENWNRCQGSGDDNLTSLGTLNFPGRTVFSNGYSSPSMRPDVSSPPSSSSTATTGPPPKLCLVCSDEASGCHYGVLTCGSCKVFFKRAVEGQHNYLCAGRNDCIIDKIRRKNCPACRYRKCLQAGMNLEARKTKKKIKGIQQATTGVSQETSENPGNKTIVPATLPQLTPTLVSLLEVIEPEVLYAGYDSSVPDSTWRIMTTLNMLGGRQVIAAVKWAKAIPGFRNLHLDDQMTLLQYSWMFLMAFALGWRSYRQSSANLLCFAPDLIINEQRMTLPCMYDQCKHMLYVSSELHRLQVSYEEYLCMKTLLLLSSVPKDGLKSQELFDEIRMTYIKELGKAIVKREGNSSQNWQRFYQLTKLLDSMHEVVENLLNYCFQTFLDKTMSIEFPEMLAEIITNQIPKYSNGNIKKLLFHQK

[7] = target: Glucocorticoid receptor (Homo sapiens) (UniProt P04150); assay: GR-EFC Redistribution (AID 451; calls by dose curve; note: potency is the fitted concentration of half-maximal effect); conditions: CHO-K1 GR-EFC translocation, beta-gal luminescence, 2 h
Procedure, shortened: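 Translocation of GR-ED fusion to nuclear EA restores b-gal, read by luminescence after 1 h room-temperature detection. Engineered CHO-K1 biosensor cells, 1,000/well, exposed 2 h at 37 C to titrations up to 46 uM final.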

[8] = target: Mitogen-activated protein kinase 10 (Mus musculus) (UniProt Q61831); assay: JNK3 AlphaScreen Assay (AID 530); conditions: JNK3 lysate, c-Jun phosphorylation; series mostly up to 11.4 µM;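 note: kinase came from lysate of stimulated human HepG2 cells; signal reports phosphorylation of biotinylated GST-cJun 1-79 at Ser73 with 10 µM ATP; % is set by controls: 0 for no effect and ±100 for the full control effect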
Procedure, shortened: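 Kinase buffer: 20 mM Tris-HCl pH 7.6, 10 mM MgCl2, 1 mM DTT, 0.1 mM Na3VO4, 0.01% Tween-20; ATP 10 uM. Substrate biotin-GST-cJun(1-79), enzyme from activated HepG2 lysates. Detection by Ser73 phospho-antibody AlphaScreen.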

[9] = target: 3',5'-cyclic-AMP phosphodiesterase 4B (Homo sapiens) (UniProt Q07343); assay: qHTS Assay for Inhibitors of PDE-IV (AID 607; active = well fitted activation curve with a large enough effect in the main read-out, with a control signal flat, not every such curve was filed as active; note: % of control where 0% means no effect); conditions: HEK293 ACTOne CNG channel cells, membrane potential fluorescence; series mostly up to 22.9 µM
Chain of 3',5'-cyclic-AMP phosphodiesterase 4B (Homo sapiens) (Q07343 whole entry, looked up): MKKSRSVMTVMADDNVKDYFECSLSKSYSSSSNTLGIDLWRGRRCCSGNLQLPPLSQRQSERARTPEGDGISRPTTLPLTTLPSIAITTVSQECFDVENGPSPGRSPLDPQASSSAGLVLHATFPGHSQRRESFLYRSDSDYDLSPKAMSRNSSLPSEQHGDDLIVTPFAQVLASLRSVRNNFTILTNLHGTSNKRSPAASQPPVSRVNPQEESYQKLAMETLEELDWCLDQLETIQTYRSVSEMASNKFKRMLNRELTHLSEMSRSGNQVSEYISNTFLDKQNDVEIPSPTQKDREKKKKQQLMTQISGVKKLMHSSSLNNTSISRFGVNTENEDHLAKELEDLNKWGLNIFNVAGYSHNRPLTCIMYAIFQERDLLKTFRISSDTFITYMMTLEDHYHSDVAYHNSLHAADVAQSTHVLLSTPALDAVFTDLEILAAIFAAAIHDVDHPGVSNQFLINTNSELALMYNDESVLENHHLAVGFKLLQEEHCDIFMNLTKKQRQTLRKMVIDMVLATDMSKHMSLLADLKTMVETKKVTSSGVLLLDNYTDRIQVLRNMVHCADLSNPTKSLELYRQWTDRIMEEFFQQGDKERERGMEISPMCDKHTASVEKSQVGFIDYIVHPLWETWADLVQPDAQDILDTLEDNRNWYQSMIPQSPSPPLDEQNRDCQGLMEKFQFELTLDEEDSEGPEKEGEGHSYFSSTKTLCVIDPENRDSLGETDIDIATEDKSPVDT
Procedure, shortened: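 HEK293 ACTOne cells with CNG channel (1000/well), endogenous PDE4; membrane potential dye, compounds up to 22.9 uM final. Fluorescence Ex 535/Em 590; RO 20-1724 (100 uM final) as reference.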

[10] = target: Cytochrome P450 2C9 (Homo sapiens) (UniProt P11712); assay: qHTS Assay for Inhibitors and Substrates of Cytochrome P450 2C9 (AID 883; active = well fitted curve in the direction sought with a large enough effect; an effect the other way counts as inactive or inconclusive; note: nearly all actives have a fitted effect of over 60% in size; note: potency is the fitted concentration of half-maximal effect); conditions: recombinant CYP2C9, luciferin-H luminescence, 60 min; series mostly up to 11.4 µM
Chain of Cytochrome P450 2C9 (Homo sapiens) (P11712 whole entry, looked up): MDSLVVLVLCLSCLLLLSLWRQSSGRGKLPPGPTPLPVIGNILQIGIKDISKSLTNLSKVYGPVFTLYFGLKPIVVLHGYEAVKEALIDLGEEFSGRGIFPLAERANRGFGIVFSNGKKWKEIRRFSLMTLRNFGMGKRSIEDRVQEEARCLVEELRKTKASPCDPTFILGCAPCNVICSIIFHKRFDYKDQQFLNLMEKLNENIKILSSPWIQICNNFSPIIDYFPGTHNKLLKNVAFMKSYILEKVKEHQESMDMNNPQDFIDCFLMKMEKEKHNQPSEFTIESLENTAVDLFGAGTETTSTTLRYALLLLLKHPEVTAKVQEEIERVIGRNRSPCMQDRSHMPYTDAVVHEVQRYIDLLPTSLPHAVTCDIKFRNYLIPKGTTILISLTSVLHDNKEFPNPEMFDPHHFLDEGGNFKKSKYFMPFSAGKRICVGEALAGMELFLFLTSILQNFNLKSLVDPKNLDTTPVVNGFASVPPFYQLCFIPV
Procedure, shortened: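 Inhibition of CYP2C9 is scored as loss of luminescence, with 57uM sulphaphenazole defining 100% inhibition. Substrate Luciferin-H is used at 100uM, equal to its KM; enzyme at 10nM in 25mM KPO4, 60 min at 37C with NADPH regeneration.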

[11] = target: Cytochrome P450 3A4 (Homo sapiens) (UniProt P08684); assay: qHTS Assay for Inhibitors and Substrates of Cytochrome P450 3A4 (AID 884; active = well fitted curve in the direction sought with a large enough effect; an effect the other way counts as inactive or inconclusive; note: nearly all actives have a fitted effect of over 50% in size; note: potency is the fitted concentration of half-maximal effect); conditions: recombinant CYP3A4, Luciferin-PPXE luminescence; series mostly up to 57.1 µM
Chain of Cytochrome P450 3A4 (Homo sapiens) (P08684 whole entry, looked up): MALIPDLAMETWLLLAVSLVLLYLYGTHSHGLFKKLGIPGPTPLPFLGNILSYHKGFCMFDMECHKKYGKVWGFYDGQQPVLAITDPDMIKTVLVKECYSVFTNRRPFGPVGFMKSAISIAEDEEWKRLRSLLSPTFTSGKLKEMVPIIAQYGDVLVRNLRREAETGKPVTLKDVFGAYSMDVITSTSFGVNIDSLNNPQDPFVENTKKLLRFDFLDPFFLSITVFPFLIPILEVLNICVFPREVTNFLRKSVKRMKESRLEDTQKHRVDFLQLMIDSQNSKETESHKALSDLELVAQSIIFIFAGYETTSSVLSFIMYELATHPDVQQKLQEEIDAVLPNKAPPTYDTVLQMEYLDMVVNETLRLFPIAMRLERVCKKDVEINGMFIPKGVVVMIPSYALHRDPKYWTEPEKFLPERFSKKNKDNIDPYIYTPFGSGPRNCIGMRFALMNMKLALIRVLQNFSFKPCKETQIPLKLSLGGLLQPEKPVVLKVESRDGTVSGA
Procedure, shortened: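 Luminescent readout of luciferin produced by CYP3A4 (20 nM) dealkylation of Luciferin-PPXE, 25 uM (its KM). NADPH-driven reaction ran 60 min at RT after 10 min compound preincubation; data scaled to 57 uM ketoconazole as 100% inhibition.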

[12] = target: Cytochrome P450 3A4 (Homo sapiens) (UniProt P08684); assay: qHTS Assay for Activators of Cytochrome P450 3A4 (AID 885; active = well fitted curve in the direction sought with a large enough effect; an effect the other way counts as inactive or inconclusive; note: nearly all actives have a fitted effect of over 65% in size); conditions: recombinant CYP3A4, Luciferin-PPXE luminescence, 60 min; series mostly up to 11.4 µM
Procedure, shortened: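 Human CYP3A4 dealkylates Luciferin-PPXE to luciferin, which luciferase detection converts to light. Substrate was at its KM (25uM), buffer 200mM KPO4, reaction 60 min at RT.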

[13] = target: Cytochrome P450 2C19 (Homo sapiens) (UniProt P33261); assay: qHTS Assay for Inhibitors and Substrates of Cytochrome P450 2C19 (AID 899; active = well fitted curve in the direction sought with a large enough effect; an effect the other way counts as inactive or inconclusive; note: nearly all actives have a fitted effect of over 60% in size; note: potency is the fitted concentration of half-maximal effect); conditions: recombinant CYP2C19, luciferin-H EGE luminescence; series mostly up to 11.4 µM
Chain of Cytochrome P450 2C19 (Homo sapiens) (P33261 whole entry, looked up): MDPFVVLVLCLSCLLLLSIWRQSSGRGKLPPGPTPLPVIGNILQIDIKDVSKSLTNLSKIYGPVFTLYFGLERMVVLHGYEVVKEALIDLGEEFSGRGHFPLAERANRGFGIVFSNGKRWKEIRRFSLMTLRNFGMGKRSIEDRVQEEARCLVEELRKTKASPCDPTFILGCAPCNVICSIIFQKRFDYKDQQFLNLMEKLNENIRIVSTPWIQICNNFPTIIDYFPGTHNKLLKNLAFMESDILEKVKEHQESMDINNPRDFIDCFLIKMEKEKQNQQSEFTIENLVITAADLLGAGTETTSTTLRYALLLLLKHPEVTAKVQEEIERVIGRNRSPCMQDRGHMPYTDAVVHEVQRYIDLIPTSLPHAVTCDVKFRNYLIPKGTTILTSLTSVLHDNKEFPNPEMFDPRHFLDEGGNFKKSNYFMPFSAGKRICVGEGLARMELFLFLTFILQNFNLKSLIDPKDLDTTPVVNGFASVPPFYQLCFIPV
Procedure, shortened: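 5nM enzyme + 10uM Luciferin-H EGE (=KM), 50mM KPO4; cpd pin-transferred, 10 min 37C; NADPH regen, 60 min 37C; stopped w/ luciferin detection reagent, 20 min; luminescence. Normalized to 57uM ketoconazole (AC100).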

[14] = target: Cytochrome P450 2D6 (Homo sapiens) (UniProt P10635); assay: qHTS Assay for Inhibitors and Substrates of Cytochrome P450 2D6 (AID 891; active = well fitted curve in the direction sought with a large enough effect; an effect the other way counts as inactive or inconclusive; note: nearly all actives have a fitted effect of over 60% in size; note: potency is the fitted concentration of half-maximal effect); conditions: recombinant CYP2D6, luciferin-ME EGE luminescence; series mostly up to 11.4 µM
Chain of Cytochrome P450 2D6 (Homo sapiens) (P10635 whole entry, looked up): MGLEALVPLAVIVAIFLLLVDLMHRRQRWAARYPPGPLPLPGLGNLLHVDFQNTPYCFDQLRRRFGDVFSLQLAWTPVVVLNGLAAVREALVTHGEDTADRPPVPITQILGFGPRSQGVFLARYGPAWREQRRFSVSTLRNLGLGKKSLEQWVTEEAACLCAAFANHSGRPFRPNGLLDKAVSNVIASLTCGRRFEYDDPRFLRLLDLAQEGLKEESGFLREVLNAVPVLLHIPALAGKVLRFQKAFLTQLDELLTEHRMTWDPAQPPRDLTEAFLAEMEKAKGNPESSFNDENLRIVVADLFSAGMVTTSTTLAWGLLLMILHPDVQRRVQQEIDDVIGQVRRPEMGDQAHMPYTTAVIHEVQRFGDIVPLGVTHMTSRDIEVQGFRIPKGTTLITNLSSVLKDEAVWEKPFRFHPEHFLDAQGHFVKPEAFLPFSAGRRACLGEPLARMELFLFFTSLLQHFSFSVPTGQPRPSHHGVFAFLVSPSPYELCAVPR
Procedure, shortened: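 Luminescent read-out of luciferin formed by 5 nM human CYP2D6 demethylating 30 uM Luciferin-ME EGE (Km level) over 60 min at room temperature after NADPH regeneration addition. Data normalized to full inhibition by 1.43 uM quinidine.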

Row | Structure (SMILES) | Potency [1] | activity change, negative = inhibition [2] | activity change, negative = inhibition [3] | activity change, negative = inhibition [4] | activity, negative = inhibition [5] | Potency [6] | Potency [7] | Potency [8] | Potency [9] | Potency [10] | Potency [11] | Potency [12] | Potency [13] | Potency [3] | activity change, negative = inhibition [11] | Potency [14]
1 | O=C(C[C@@H]1C=Cc2ccccc2N1C(=O)c1ccccc1)c1ccccc1 | > 11.4 µM | -6.74% | -23.2% [at 2.29 µM] | -22.9% | -9.68% | > 46 µM | > 9.22 µM | inactive | inactive | 2.51 µM (active) | 3.98 µM (active) | inactive | 501 nM (active) |  |  | 
2 | O=C(O)CSC1=NCCN1 | > 11.4 µM | 17% |  | 7.29% | 4.64% | > 46 µM | > 9.22 µM | inactive | inactive | inactive |  |  | inactive | inactive | 7.95% [at 11.4 µM] | inactive
3 | NNC(=O)CCc1ccc2ccc3ccccc3c2c1 | > 11.4 µM | -3.44% |  | 13.8% | -11% | > 46 µM | > 9.22 µM | inactive | inactive | 1.58 µM (active) | 0.398 µM (active) | inactive | 251 nM (active) | 31.6 nM (active) |  | 1.58 µM (active)
4 | CCOc1ccccc1/C=C(\C#N)C(N)=O | > 11.4 µM | 3.2% |  | -1.04% | 4.29% | > 46 µM | > 9.22 µM | inactive | inactive | inactive |  |  |  | 2000 nM (active) |  | 
5 | N[C@@H](Cc1ncccn1)C(=O)O | > 11.4 µM | -0.104% |  | 3.63% | 3.82% | > 46 µM | > 9.22 µM | inactive | inactive | inactive |  |  |  | inactive |  | 
6 | N#CNC(N)=Nc1ccc(Cl)cc1 | > 11.4 µM | 5.32% |  | 2.31% | -1.86% | > 46 µM | > 9.22 µM | inactive | inactive | inactive |  |  | inactive | 3980 nM (active) | -49.7% [at 11.4 µM] | inactive
7 | Oc1ccc(Cc2nccc3cc(O)c(O)cc23)cc1O | > 11.4 µM | -6.37% |  | 7.28% | -2.43% | > 46 µM | > 9.22 µM | inactive | inactive | inactive |  |  |  | 5010 nM (active) |  | 1.26 µM (active)
8 | CC1=CC(C)(C)Nc2ccc(CSc3ccccc3)cc21 | > 11.4 µM | 3.94% |  | -4.82% | -11.8% | > 46 µM | > 9.22 µM | inactive | inactive | 0.199 µM (active) | 3.98 µM (active) | inactive | 316 nM (active) | 501 nM (active) |  | 0.631 µM (active)
9 | N=C(N)SCCN1CCCCC1 | > 11.4 µM | 10.8% |  | 0.176% | -0.606% | > 46 µM | > 9.22 µM | inactive | inactive | inactive |  |  | inactive | inactive | -31.7% [at 11.4 µM] | inactive
10 | COc1ccc([C@@H](Nc2ccccn2)c2cc(C(C)(C)C)cc(C(C)(C)C)c2O)cc1 | > 11.4 µM | -15.8% | 1.2% [at 2.29 µM] | -8.5% | -15.2% | > 46 µM | > 9.22 µM | inactive | inactive | 2.51 µM (active) |  | inactive | 2510 nM (active) |  |  | 
11 | Clc1ccc(CSCCc2ccncc2)cc1Cl | > 11.4 µM | -26.7% |  | 2.37% | 5.37% | > 46 µM | > 9.22 µM | inactive | inactive | 0.0794 µM (active) |  | inactive |  | 316 nM (active) |  | 0.316 µM (active)
12 | Nc1nc(N)nc(CCCCc2nc(N)nc(N)n2)n1 | > 11.4 µM | 4.24% | 8.1% [at 2.29 µM] | 12.4% | -0.633% | > 46 µM | > 9.22 µM | inactive | inactive | inactive |  |  | inactive |  |  | inactive
